ALDH1A1 inh: qHTS Assay for Inhibitors of Aldehyde Dehydrogenase 1 (ALDH1A1) | Aldehyde dehydrogenase 1A1 (Homo sapiens), P00352 | Purified ALDH1A1, NADH fluorescence, propionaldehyde substrate | Potency, µM (doses to about 75.3 µM), without a hit: at the top dose activity, negative = inhibition, hits mostly inhibitors | hit rate 7.3% among 220,000; active = well fitted inhibition curve with a large enough effect, not every such curve was filed as active; inconclusive = small, poorly fitted or top-dose-only effect, or another doubt; inactive = no such curve, though single readings can be large or run the other way;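 note: plate controls were no enzyme wells and a reference inhibitor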
Target sequence (P00352 whole entry, looked up): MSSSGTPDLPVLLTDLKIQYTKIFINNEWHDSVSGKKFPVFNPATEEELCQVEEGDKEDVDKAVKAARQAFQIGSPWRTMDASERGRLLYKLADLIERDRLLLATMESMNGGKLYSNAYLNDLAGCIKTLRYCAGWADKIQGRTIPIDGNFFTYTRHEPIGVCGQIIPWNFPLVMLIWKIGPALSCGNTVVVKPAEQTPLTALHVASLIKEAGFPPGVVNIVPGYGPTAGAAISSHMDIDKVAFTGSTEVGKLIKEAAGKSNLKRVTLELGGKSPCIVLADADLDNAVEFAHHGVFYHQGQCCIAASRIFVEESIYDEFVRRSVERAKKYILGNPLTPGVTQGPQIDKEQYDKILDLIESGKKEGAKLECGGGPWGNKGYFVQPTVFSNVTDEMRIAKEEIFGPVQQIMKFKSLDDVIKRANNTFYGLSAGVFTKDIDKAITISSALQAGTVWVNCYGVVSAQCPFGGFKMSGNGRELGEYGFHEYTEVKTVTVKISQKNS
HPGD inh: qHTS Assay for Inhibitors of HPGD (15-Hydroxyprostaglandin Dehydrogenase); 15-hydroxyprostaglandin dehydrogenase [NAD(+)] (Homo sapiens), P15428; purified HPGD, NADH fluorescence kinetic, PGE2 substrate; Potency, µM, inactives show top-dose activity change, negative = inhibition, actives largely listed as inhibitors; hit rate 4.3% among 150,000; AID 894, 2007; active = well fitted inhibition curve with a large enough effect, not every such curve was filed as active; inconclusive = small, poorly fitted or top-dose-only effect, or another doubt; inactive = no such curve, though single readings can be large or run the other way; note: % is set by controls: 0 for no effect and ±100 for the full control effect
Target sequence (P15428 whole entry, looked up): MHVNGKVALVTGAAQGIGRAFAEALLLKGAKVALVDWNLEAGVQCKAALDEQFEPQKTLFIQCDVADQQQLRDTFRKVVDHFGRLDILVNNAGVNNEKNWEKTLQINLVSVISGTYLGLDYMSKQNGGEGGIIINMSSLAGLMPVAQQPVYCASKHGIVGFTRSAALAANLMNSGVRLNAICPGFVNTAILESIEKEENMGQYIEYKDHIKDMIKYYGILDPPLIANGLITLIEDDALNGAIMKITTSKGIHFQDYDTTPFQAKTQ
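NADH formation kinetics: reaction with 30 uM PGE2 and 1 mM NAD+ (final), 20 nM enzyme, Tris-HCl pH 8 with Tween 20, after 15 min compound preincubation at room temperature. Fluorescence change, last versus first of five reads.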
HTT ATP protect: qHTS Multiplex Assay to Identify Dual Action Probes in a Cell Model of Huntington: Cytoprotection (ATP) | PC12 HTT-Q103 induced, cytoprotection, ATP luminescence, 40 h | Potency, µM (highest dose often 56.4 µM), without a hit: cytoprotection (ATP increase), actives largely listed as activators | hit rate 0.14% among 230,000 | AID 1471, 2008; note: % of control where 0% means no effect; nearly all actives have a fitted effect of over 45% in size
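PC12 cells stably carrying ecdysone-inducible Htt exon 1 (Q103)–GFP were induced with 100 nM tebufenozide (final) alongside library compounds in a dose series. Cytoprotection was scored as retained ATP by ATPlite luminescence.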
HTT aggregate: qHTS Multiplex Assay to Identify Dual Action Probes in a Cell Model of Huntington: Aggregate Formation (GFP); PC12 HttQ103-GFP aggregates, Acumen cytometry, 40 h; Potency, µM (highest dose often 46.1 µM), for inactives: top-dose activity change, negative = inhibition, most hits filed as inhibitors; hit rate 1.1% among 220,000; AID 1688, 2009; note: % is set by controls: 0 for no effect and ±100 for the full control effect; nearly all actives have a fitted effect of over 60% in size
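Huntingtin Q103 exon 1–GFP aggregates in induced PC12 cells (100 nM tebufenozide) were quantified by cytometry from lysates, with compounds dosed in titration.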
LMNA splice mod: qHTS Assay for Modulators of Lamin A Splicing; Potency, µM (series often up to 46.1 µM), for inactives: at the highest dose ratio change, negative = inhibition, hits mostly inhibitors; HeLa LMNA splicing GFP/RFP minigene ratio, 48 h; hit rate 0.01% among 200,000; AID 1487, 2009; active = well fitted inhibition curve with a large enough effect in the signal ratio, with a control signal flat, not every such curve was filed as active; inconclusive = small, poorly fitted or top-dose-only effect, or effect the other way, or a change in a side signal; the % refers to the signal ratio; note: % is set by controls: 0 for no effect and ±100 for the full control effect
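S3 HeLa stable clones carrying a lamin A-EGFP splicing minigene plus DsRed2 were seeded at 600 cells/well in Opti-MEM with 2% FBS, pin-dosed and incubated 48 h at 37°C. Acumen cytometry (488 nm) gave the GFP/RFP total-intensity ratio.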
Numbers without * were called inactive; ? = inconclusive; . = not tested or not shown; ! = not active in a repeat; [ ] = remark or other dose. Most compounds without a hit are left out; they make up all but 8.8% or so of the library. Unless noted, calls come from the whole dose curve; as a rule, active = well fitted curve in the direction sought with a large enough effect; inconclusive = small, poorly fitted or top-dose-only effect, or another doubt; inactive = no such curve, though single readings can be large; an effect the other way counts as inactive or inconclusive. Potency is the fitted concentration of half-maximal effect.

SMILES	ALDH1A1 inh	HPGD inh	HTT ATP protect	HTT aggregate	LMNA splice mod
Cc1ccccc1N1CCN(S(=O)(=O)c2ccc3oc(=O)ccc3c2)CC1	-3%	-16%	2%[10 µM]	10µM*	-18%
COc1cc(OC)c(NC(=S)Nc2cccc(C)c2)cc1Cl	?	16µM*	.	19%	-12%
COc1ccc(N(CC(=O)Nc2ccc3c(c2)OCCO3)S(=O)(=O)c2cccnc2)cc1	14µM*	-18%	7%[10 µM]	6%	-8%
CCC(C)(C)C1CCc2c(sc(N)c2C(N)=O)C1 (stereo not given)	?	-5%	11%[10 µM]	-23%	?
O=C(NCc1ccncc1)c1ccc(Oc2ccccc2)cc1	-7%	.	0%[10 µM]	11µM*	?
CCOc1cc(NC(=S)Nc2ccccc2)c(OCC)cc1NC(=O)c1ccc(OC)cc1	22µM*	-19%	-26%	5%	4%
CCn1c(O)c(N=NC2=NC(=O)CS2)c2ccccc21	11µM*	-20%	1%	8%	7%[0.0737 µM]
Cc1cccc(NS(=O)(=O)c2cccs2)c1	9%	28µM*	9%	-15%	14%
O=C(O)CNC(=O)/C=C/c1ccc(Cl)cc1Cl	-5%	.	-57%	-19%	.
COc1ccccc1-c1nc2cc3ccccc3cc2nc1-c1ccccc1	-5%	-23%	33%[10 µM]	-9%	?
Cc1ccc(-c2noc(CCC(=O)N3CCCC3)n2)cc1	0%	25µM*	6%	-5%	?
O=C1c2ccccc2C(=O)N1CCCCN(C(=O)c1ccco1)c1ccc(Cl)cc1	7.9µM*	-10%	16%	-6%	-7%
Nc1cccc(S(=O)(=O)O)c1	?	-11%	2%	.	.
NC(=S)N/N=C/c1ccc(-c2cccc([N+](=O)[O-])c2)o1	?	16µM*	.	-3%	?
CCC(=O)/C=C1\Sc2ccc(OC)cc2N1CCO	8%	-4%	-21%[0.074 µM]	-1%	0%
CNC(=S)N1CCc2ccccc2C1	3%	-14%	5%[10 µM]	18%	-2%
S=C(Nc1ccccc1)Nc1ccccc1C#Cc1ccccc1	18µM*	?	-60%	.	.
CN(C)S(=O)(=O)c1cc(NC(=O)CN2CCc3ccccc32)ccc1Cl	1.6µM*	.	?	-13%	.
CCOC(=O)C1=C(c2ccccc2)NC(=S)NC1c1cccc([N+](=O)[O-])c1 (stereo not given)	0.89µM*	.	11%[10 µM]	-10%	-11%
COc1cccc([C@@H]2Oc3ccc(Br)cc3C[C@H]2OC(=O)NCCc2ccc(OC)c(OC)c2)c1	6%	-6%	-35%	.	.
COc1cc(C2C(C(=O)c3ccco3)=C(O)C(=O)N2CCc2ccccc2)ccc1O (stereo not given)	6%	-12%	9%[10 µM]	-9%	-7%
O=C(CC1S/C(=N\S(=O)(=O)c2ccccc2)N(c2ccccc2)C1=O)Nc1ccc(F)cc1 (stereo not given)	25µM*	-9%	3%[10 µM]	6%	-16%
CC1CN(S(=O)(=O)c2ccc(NC(=O)c3cc(-c4ccccc4O)n[nH]3)cc2)CC(C)O1 (stereo not given)	5%	14µM*	-22%	17%[9.22 µM]	?
COc1ccc(S(=O)(=O)Cc2ccc(C(=O)N3CCN(C(=O)c4ccco4)CC3)o2)cc1	6µM*	-16%	-16%	-1%	1%
CC(c1ccccc1)N1CCN(C(=O)CCl)CC1 (stereo not given)	0.45µM*	.	-22%	-22%	.
SMILES	ALDH1A1 inh	HPGD inh	HTT ATP protect	HTT aggregate	LMNA splice mod
C/C=C(\C)CN1CCN(c2cc(C)ccc2C)CC1	16µM*	-15%	-2%	?	5%
O=C(CSc1nnc(-c2cccnc2)n1C1CCCCC1)NC1CCCC1	-5%	22µM*	-10%[10 µM]	-5%	-16%
O=c1cc(-c2ccc(O)c(-c3c(O)cc(O)c4c(=O)cc(-c5ccc(O)cc5)oc34)c2)oc2cc(O)cc(O)c12	?	14µM*	.	-19%	-2%
O=C(CCN1C(=O)C2C3C=CC(C3)C2C1=O)N1CCN(c2ccc([N+](=O)[O-])cc2)CC1 (stereo not given)	6.3µM*	.	-7%	-29%	.
COc1cnn(-c2ccc(C)cc2)c(=O)c1Br	-15%	.	-30%	-7%	.
O=C(CN1C(=O)CCc2cc(S(=O)(=O)N3CCOCC3)ccc21)NCc1ccc(Cl)cc1	.	.	.	.	7%[46 µM]
O=C(COC(=O)c1ccc(S(=O)(=O)N2CCCC2)cc1)Nc1ccc(N2CCOCC2)cc1	-11%	.	-15%	5%	.
COc1ccc(Br)cc1CNC(=O)Cn1c(=O)c2cccn2c2ccc(F)cc21	.	.	.	.	3%[46 µM]
CCOC(=O)/C(=N\Nc1cc(Cl)ccc1Cl)N1CCOCC1	-14%	.	-26%	2%	.
CC1(C)CC(=O)c2sc(NC(=O)c3ccccc3)nc2C1	2.8µM*	.	-65%[10 µM]	8%	.
O=C(NCc1ccncc1)c1ccc(Br)cc1	14%	-16%	-17%[10 µM]	-31%	7%
Cc1ccc(C(=O)NCc2nnc(SCC(=O)Nc3sc4c(c3C#N)CCCC4)n2C)cc1	14µM*	-33%	4%	20%	9%
CC(C)COC(=O)/C(C#N)=C/c1c[nH]c2ccccc12	?	-7%	4%[10 µM]	-8%	-1%
O=C1C[C@@H](O)[C@@H](O)[C@@H]2[C@H]3C(=O)N(c4ccc(F)cc4F)C(=O)[C@@H]3CC[C@@H]12	5%[13.5 µM]	.	?	.	.
CC12CCC(c3nnc(SCc4ccc(Cl)cc4)nc31)C2(C)C (stereo not given)	-5%	-20%	31%[10 µM]	-8%	?
C=CCOC(=O)C1=C[C@@H](c2csc3ccccc23)C[C@@H](OCc2ccc(CO)cc2)O1	25µM*	.	24%[10 µM]	-4%[9.22 µM]	.
CN1C(=O)C[C@@H](C(=O)N[C@@H](Cc2cnc[nH]2)C(=O)N2CCC[C@H]2C(N)=O)NC1=O	.	.	-7%	-4%	.
O=C(Cn1c(SCc2cccc(F)c2)nc2cccnc21)Nc1ccc(F)c(Cl)c1	.	.	.	.	-8%[46 µM]
CCCCCn1c(=O)[nH]c2cc(C(=O)NCc3ccccn3)ccc2c1=O	13µM*	.	-24%	14%	-12%[46 µM]
O=C(NCCO)C(O)C(O)C(=O)NCCO (stereo not given)	18µM*	.	18%[10 µM]	5%[9.22 µM]	-6%[46 µM]
Cc1ccc(-c2csc3ncnc(-n4nc(C)cc4N)c23)cc1	2µM*	-13%	-25%	-20%	?
Cc1ccc(N/C=C(\C2OC(=O)c3ccccc32)[N+](=O)[O-])c(C)c1 (stereo not given)	3.5µM*	.	9%	1%	.
CC1(C)Cc2c(C#N)c(N3CCN(C(=O)c4ccccc4)CC3)nc(-c3ccco3)c2CS1	1%	?	2%[10 µM]	-6%	-11%
Cc1cccc(NC2=C(NC(=O)c3ccccc3)C(=O)c3ccccc3C2=O)c1	25µM*	?	-9%[10 µM]	-32%	?
Cc1ccc(-n2ncc3c(=O)n(CC#N)cnc32)cc1C	16µM*	-24%	-2%	-20%	19%
Cc1ccccc1NC(=S)NC(NC(=O)COc1ccccc1)C(Cl)(Cl)Cl (stereo not given)	?	.	-54%	?	?
CC(=O)Nc1ccc(/C(C)=N\NC(=O)c2ccc(-c3ccccc3)cc2)cc1	22µM*	.	-27%	10%	.
CC[C@@]12CCCN3CCc4c(n(c5ccccc45)[C@](O)(C(=O)OC)C1)[C@H]32	0%	-14%	?	.	-12%

Bioassay records (PubChem BioAssay)
